According to the supplement of paper PMC10849652:
About 7,900 targets were measured; listed, in parts, are those with a hit and a random draw of the rest. About 0.6% of all pairs of compound and target were hits.

Experiments:
Test in all cases: log2 fold change, soluble protein after heating vs DMSO (PISA); higher = thermal stabilisation; K562 cells, 10 uM, 30 min; active = over 0.2 and 3.5 SD of the protein, either way, in both replicates (recomputed)
[1] = compound: COC1=CC=C(C=C1)CN2C=CC3=C2C=C(C=C3)C(=O)NO
Outline: (§1)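 Soluble protein was defined as the supernatant after 21,000xg for 90 min. It came from K562 cells at 2×10^6 cells/mL given 10 μM compound for 30 min, heated in aliquots for 3 min across 48°C-58°C, pooled, and extracted in PBS with 0.5% NP-40 at 4°C, and was quantified by TMTpro 16plex LC-MS/MS with equalised channel sums. Thermal stability against control samples, from duplicates, is reported as log2 fold change.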

filanesib = compound: CON(C)C(=O)N1N=C(c2cc(F)ccc2F)S[C@@]1(CCCN)c1ccccc1 [filanesib]
Outline: as §1

zotarolimus = compound: CO[C@H]1C[C@@H]2CC[C@@H](C)[C@@](O)(O2)C(=O)C(=O)N2CCCC[C@H]2C(=O)O[C@H]([C@H](C)C[C@@H]2CC[C@H](n3cnnn3)[C@H](OC)C2)CC(=O)[C@H](C)/C=C(\C)[C@@H](O)[C@@H](OC)C(=O)[C@H](C)C[C@H](C)/C=C/C=C/C=C/1C [zotarolimus]
Outline: as §1

idasanutlin = compound: COc1cc(C(=O)O)ccc1NC(=O)[C@@H]1N[C@@H](CC(C)(C)C)[C@](C#N)(c2ccc(Cl)cc2F)[C@H]1c1cccc(Cl)c1F [idasanutlin]
Outline: as §1

alisertib = compound: COc1cc(Nc2ncc3c(n2)-c2ccc(Cl)cc2C(c2c(F)cccc2OC)=NC3)ccc1C(=O)O [alisertib]
Outline: as §1

[2] = compound: COc1cc2nc(-c3cc(F)ccc3O)nc(N[C@@H]3CNC[C@H]3C(C)(C)O)c2cc1OC
Outline: as §1

gefitinib = compound: COc1cc2ncnc(Nc3ccc(F)c(Cl)c3)c2cc1OCCCN1CCOCC1 [gefitinib]
Outline: as §1

[3] = compound: COc1cccc2cc(-c3nc([C@H]4CC[C@H](C(=O)O)CC4)n4ncnc(N)c34)[nH]c12
Outline: as §1

lapatinib = compound: CS(=O)(=O)CCNCc1ccc(-c2ccc3ncnc(Nc4ccc(OCc5cccc(F)c5)c(Cl)c4)c3c2)o1 [lapatinib]
Outline: as §1

pictilisib = compound: CS(=O)(=O)N1CCN(Cc2cc3nc(-c4cccc5[nH]ncc45)nc(N4CCOCC4)c3s2)CC1 [pictilisib]
Outline: as §1

[4] = compound: CS(=O)(=O)c1ccc(-c2cnc(N)c(C(=O)Nc3ccccc3)n2)cc1
Outline: as §1

crizotinib = compound: C[C@@H](Oc1cc(-c2cnn(C3CCNCC3)c2)cnc1N)c1c(Cl)ccc(F)c1Cl [crizotinib]
Outline: as §1

[5] = compound: C[C@@H]1COCCN1C2=NC(=NC(=C2)C3(CC3)S(=O)(=O)C)C4=C5C=CNC5=CC=C4
Outline: as §1

[6] = compound: C[C@H](C1=CC=C(C=C1)C(=O)NC2=C3C=CNC3=NC=C2)N
Outline: as §1

duvelisib = compound: C[C@H](Nc1ncnc2nc[nH]c12)c1cc2cccc(Cl)c2c(=O)n1-c1ccccc1 [duvelisib]
Outline: as §1

gandotinib = compound: Cc1cc(Nc2cc(CN3CCOCC3)c3nc(C)c(Cc4ccc(Cl)cc4F)n3n2)n[nH]1 [gandotinib]
Outline: as §1

tozasertib = compound: Cc1cc(Nc2cc(N3CCN(C)CC3)nc(Sc3ccc(NC(=O)C4CC4)cc3)n2)n[nH]1 [tozasertib]
Outline: as §1

[7] = compound: Cc1cc(SCc2sc(-c3ccc(C(F)(F)F)cc3)nc2C)ccc1OCC(=O)O
Outline: as §1

doramapimod = compound: Cc1ccc(-n2nc(C(C)(C)C)cc2NC(=O)Nc2ccc(OCCN3CCOCC3)c3ccccc23)cc1 [doramapimod]
Outline: as §1

ispinesib = compound: Cc1ccc(C(=O)N(CCCN)[C@@H](c2nc3cc(Cl)ccc3c(=O)n2Cc2ccccc2)C(C)C)cc1 [ispinesib]
Outline: as §1

Measured: log2 fold change

ST3GAL2 (UniProt Q16842)
Chain of UniProt Q16842 (Q16842 whole entry, looked up): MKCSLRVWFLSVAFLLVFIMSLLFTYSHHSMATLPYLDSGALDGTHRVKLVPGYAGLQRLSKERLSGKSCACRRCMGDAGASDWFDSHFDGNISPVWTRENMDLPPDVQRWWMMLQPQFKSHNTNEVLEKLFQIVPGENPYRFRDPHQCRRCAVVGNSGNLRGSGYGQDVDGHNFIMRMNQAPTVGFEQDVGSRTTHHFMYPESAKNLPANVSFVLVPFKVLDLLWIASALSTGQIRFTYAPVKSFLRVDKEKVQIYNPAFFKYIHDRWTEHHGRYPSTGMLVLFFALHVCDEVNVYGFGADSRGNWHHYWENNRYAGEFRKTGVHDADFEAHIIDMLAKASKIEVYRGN
inactive: [1] 0.087 | filanesib 0.124 | zotarolimus 0.092 | idasanutlin 0.075 | alisertib -0.134 | [2] 0.1 | gefitinib 0.187 | [3] -0.043 | lapatinib 0.17 | pictilisib 0.102 | [4] 0.096 | crizotinib -0.288 | [5] -0.017 | [6] 0.006 | duvelisib 0.035 | gandotinib 0.127 | tozasertib 0.024 | [7] 0.033 | doramapimod 0 | ispinesib -0.096

SMARCAD1 isoform 2 (UniProt Q9H4L7)
Chain of UniProt Q9H4L7 (Q9H4L7 whole entry, looked up): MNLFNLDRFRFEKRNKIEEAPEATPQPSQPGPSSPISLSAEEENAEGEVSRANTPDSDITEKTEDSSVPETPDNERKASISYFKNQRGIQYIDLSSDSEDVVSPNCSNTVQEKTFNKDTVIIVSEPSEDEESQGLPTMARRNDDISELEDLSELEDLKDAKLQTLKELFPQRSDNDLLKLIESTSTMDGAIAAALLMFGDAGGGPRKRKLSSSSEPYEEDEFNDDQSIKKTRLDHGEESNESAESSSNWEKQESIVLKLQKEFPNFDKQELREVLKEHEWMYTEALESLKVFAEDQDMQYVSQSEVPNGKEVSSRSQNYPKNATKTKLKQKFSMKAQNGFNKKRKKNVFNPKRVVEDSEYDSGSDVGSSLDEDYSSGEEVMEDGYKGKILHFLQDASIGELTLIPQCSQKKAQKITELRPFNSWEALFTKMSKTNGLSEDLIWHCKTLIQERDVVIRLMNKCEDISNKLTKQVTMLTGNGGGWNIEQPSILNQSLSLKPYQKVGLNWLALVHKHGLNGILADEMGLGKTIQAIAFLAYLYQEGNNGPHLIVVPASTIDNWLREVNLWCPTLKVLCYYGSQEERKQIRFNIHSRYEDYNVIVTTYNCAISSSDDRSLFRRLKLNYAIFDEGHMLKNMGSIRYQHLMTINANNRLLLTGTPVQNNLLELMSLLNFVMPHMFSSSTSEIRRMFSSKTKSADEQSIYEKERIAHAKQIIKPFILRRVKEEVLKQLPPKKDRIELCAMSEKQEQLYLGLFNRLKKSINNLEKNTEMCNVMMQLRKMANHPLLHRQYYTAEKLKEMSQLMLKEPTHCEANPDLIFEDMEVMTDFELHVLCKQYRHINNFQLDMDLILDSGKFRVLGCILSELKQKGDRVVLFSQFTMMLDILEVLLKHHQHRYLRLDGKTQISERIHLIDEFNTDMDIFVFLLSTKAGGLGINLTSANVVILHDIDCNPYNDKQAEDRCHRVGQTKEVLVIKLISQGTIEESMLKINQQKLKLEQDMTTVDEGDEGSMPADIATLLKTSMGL
inactive: [1] 0.027 | filanesib -0.098 | zotarolimus 0.028 | idasanutlin -0.073 | alisertib -0.026 | [2] 0.06 | gefitinib -0.062 | [3] -0.004 | lapatinib 0.026 | pictilisib 0.07 | [4] 0.029 | crizotinib -0.112 | [5] 0.088 | [6] -0.054 | duvelisib 0.081 | gandotinib -0.042 | tozasertib 0.059 | [7] 0.15 | doramapimod -0.058 | ispinesib 0

SLC27A4 (UniProt Q6P1M0)
Chain of UniProt Q6P1M0 (Q6P1M0 whole entry, looked up): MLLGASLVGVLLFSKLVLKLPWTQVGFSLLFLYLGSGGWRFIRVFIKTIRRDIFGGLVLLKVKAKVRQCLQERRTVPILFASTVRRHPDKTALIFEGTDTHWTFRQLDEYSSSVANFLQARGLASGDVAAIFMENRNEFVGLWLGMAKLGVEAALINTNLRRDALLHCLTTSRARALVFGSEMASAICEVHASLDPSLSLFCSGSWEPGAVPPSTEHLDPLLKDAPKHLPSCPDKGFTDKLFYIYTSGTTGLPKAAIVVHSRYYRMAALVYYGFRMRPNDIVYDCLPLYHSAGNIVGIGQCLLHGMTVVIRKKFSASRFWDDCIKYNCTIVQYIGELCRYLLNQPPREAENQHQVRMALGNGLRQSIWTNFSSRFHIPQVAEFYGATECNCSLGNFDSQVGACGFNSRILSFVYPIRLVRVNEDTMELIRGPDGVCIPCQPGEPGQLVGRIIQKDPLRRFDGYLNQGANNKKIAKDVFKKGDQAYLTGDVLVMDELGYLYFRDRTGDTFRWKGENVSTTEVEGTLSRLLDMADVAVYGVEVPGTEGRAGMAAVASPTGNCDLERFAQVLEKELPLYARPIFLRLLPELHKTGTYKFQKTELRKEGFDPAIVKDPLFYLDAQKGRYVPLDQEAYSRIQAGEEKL
inactive: [1] 0.134 | filanesib 0.038 | zotarolimus 0.056 | idasanutlin -0.084 | alisertib -0.001 | [2] 0.032 | gefitinib 0.033 | [3] -0.022 | lapatinib 0.055 | pictilisib -0.078 | [4] -0.008 | crizotinib 0.069 | [5] 0.059 | [6] -0.015 | duvelisib 0.082 | gandotinib 0.122 | tozasertib 0.001 | [7] 0.123 | doramapimod 0 | ispinesib -0.103

SSR4 (UniProt P51571)
Chain of UniProt P51571 (P51571 whole entry, looked up): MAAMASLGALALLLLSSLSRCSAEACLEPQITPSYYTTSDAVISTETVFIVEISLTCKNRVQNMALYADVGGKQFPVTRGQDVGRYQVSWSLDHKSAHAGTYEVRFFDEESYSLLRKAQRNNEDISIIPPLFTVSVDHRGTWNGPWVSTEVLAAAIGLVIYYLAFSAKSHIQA
inactive: [1] -0.015 | filanesib -0.052 | zotarolimus 0.036 | idasanutlin -0.012 | alisertib -0.004 | [2] 0.08 | gefitinib -0.023 | [3] 0.047 | lapatinib -0.05 | pictilisib 0.106 | [4] -0.004 | crizotinib 0.001 | [5] 0.081 | [6] -0.054 | duvelisib 0.06 | gandotinib -0.055 | tozasertib 0.029 | [7] 0.033 | doramapimod -0.019 | ispinesib -0.045

SMAD2 (UniProt Q15796)
Chain of UniProt Q15796 (Q15796 whole entry, looked up): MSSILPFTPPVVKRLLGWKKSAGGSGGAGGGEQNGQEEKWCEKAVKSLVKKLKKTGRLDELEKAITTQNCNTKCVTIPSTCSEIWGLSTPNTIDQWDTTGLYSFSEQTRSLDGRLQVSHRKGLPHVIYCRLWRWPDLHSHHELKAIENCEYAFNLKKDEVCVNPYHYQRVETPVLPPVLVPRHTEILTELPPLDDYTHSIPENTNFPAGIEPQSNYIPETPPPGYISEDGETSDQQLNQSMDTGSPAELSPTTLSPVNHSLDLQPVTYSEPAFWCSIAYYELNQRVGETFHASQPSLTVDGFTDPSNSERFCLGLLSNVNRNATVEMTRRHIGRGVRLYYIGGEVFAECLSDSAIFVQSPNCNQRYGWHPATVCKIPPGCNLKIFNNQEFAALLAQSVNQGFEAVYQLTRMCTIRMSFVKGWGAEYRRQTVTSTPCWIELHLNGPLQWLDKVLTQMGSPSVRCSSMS
inactive: [1] -0.011 | filanesib 0.091 | zotarolimus 0.043 | idasanutlin 0 | alisertib 0.032 | [2] -0.016 | gefitinib 0.117 | [3] -0.032 | lapatinib 0.043 | pictilisib 0.102 | [4] 0.132 | crizotinib 0.255 | [5] -0.015 | [6] 0.012 | duvelisib 0.038 | gandotinib 0.045 | tozasertib 0.086 | [7] 0.071 | doramapimod -0.04 | ispinesib -0.019

TM9SF4 (UniProt Q92544)
Chain of UniProt Q92544 (Q92544 whole entry, looked up): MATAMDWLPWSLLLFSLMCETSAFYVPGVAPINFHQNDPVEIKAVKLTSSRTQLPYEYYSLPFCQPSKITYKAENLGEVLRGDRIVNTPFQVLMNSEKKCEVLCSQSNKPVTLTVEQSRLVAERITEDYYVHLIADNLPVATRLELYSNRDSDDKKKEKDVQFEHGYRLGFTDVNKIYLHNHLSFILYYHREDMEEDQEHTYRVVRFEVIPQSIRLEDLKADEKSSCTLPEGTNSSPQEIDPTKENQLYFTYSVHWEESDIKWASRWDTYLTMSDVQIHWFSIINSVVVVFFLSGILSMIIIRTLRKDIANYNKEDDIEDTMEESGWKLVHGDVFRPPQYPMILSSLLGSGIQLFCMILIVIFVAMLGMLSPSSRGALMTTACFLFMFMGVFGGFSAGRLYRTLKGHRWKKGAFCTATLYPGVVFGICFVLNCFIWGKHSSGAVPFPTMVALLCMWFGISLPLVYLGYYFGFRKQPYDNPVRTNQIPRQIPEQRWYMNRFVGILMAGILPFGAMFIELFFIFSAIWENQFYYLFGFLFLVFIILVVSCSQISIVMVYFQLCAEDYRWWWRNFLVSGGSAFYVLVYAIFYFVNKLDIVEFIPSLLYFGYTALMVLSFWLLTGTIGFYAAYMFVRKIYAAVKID
inactive: [1] 0.048 | filanesib -0.04 | zotarolimus 0.036 | idasanutlin 0.004 | alisertib -0.031 | [2] -0.023 | gefitinib 0.086 | [3] 0.004 | lapatinib 0.274 | pictilisib -0.161 | [4] -0.029 | crizotinib -0.141 | [5] 0.036 | [6] 0.04 | duvelisib -0.015 | gandotinib -0.189 | tozasertib 0.006 | [7] 0.044 | doramapimod 0.034 | ispinesib -0.143

SPTBN4 (UniProt Q9H254)
inactive: [1] -0.036 | filanesib -0.068 | zotarolimus 0.014 | idasanutlin -0.237 | alisertib -0.116 | [2] -0.202 | gefitinib -0.047 | [3] 0.158 | lapatinib 0.041 | pictilisib 0.175 | [4] 0.026 | crizotinib 0.09 | [5] -0.024 | [6] 0.098 | duvelisib 0.007 | gandotinib -0.03 | tozasertib -0.039 | [7] -0.003 | doramapimod -0.03 | ispinesib 0.06

SRSF9 (UniProt Q13242)
Chain of UniProt Q13242 (Q13242 whole entry, looked up): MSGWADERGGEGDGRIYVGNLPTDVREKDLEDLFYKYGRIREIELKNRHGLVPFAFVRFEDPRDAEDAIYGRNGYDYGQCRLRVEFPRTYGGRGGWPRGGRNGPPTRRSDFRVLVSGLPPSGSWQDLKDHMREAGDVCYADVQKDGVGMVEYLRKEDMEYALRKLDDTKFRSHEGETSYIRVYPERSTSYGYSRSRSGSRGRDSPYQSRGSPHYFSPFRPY
inactive: [1] -0.088 | filanesib 0.378 | zotarolimus -0.026 | idasanutlin 0.297 | alisertib -0.118 | [2] -0.09 | gefitinib -0.068 | [3] -0.128 | lapatinib 0.155 | pictilisib -0.036 | [4] -0.11 | crizotinib 0.058 | [5] -0.539 | [6] 0.389 | duvelisib -0.142 | gandotinib 0.4 | [7] -0.048 | doramapimod 0.26 | ispinesib -0.255
